According to PubChem BioAssay (EPA / NIEHS):
Activity calls are given as the source filed them. How the source made its calls: active means hit-call score of the fitted dose curve at least 0.9, where 1 is the maximum; inactive means score below 0.9.

What follows are compounds tested on Tumor necrosis factor receptor superfamily member 6 (Homo sapiens) (UniProt P25445) (assay: LTEA_HepaRG_FAS: Life Technologies and Expression Analysis (LTEA) Assay for Fas cell surface death receptor (FAS) using HepaRG (AID 2283447)). Details: mRNA level, 48 h; actives raise or lower the signal.
Procedure: LTEA_HepaRG is a cell based, multiplexed-readout assay that uses HepaRG, a human liver cell line, with measurements taken at 48 hours after chemical dosing on a 96-well plate.LTEA_HepaRG_FAS is one of 102 assay component(s) measured in the LTEA HepaRG cell culture assay. It is a marker of Cell proliferation, survival, death.Data from the assay component LTEA_HepaRG_FAS was analyzed into 1 endpoint. This assay endpoint, LTEA_HepaRG_FAS, was analyzed with bidirectional fitting relative to DMSO as the negative control and baseline of activity. Using a type of inducible reporter, measures of mRNA induction for gain or loss-of-signal activity can be used to understand regulation of transcription factor activity. To generalize the intended target to other relatable targets, this assay endpoint is annotated to the cytokine receptor intended target family, where the subfamily is TNF receptor.
A total of 1060 chemcials from the ToxCast library were tested in eight-point concentration-response experiments. Cell culture and cytotoxicity assays were conducted at Thermo Fisher Scientific's Custom Services facility (Madison, WI). A single lot of human HepaRG cells (Thermo Fisher Scientific, Frederick, MD) was used for the cell culture experiments. 96-well format collagen type I coated plates of human HepaRG cells were prepared using established methods. Briefly, cryopreserved HepaRG cells were thawed, plated at a density of approximately 100,000 cells/well in HepaRG Thaw, Plate, and General Purpose media (HPRG770, Thermo Fisher Scientific), and incubated for 48 hours. 0.5% DMSO was selected as vehicle control to balance the requisite need of DMSO in HepaRG cultures to maintain differentiation (for example, baseline metabolism, proportions of hepatocytes vs. cholangiocytes), while enabling further hepatic receptor pathway activation (for example, PXR and CAR) in response to chemical exposure. 48 hours after plating, the culture medium was replaced with HepaRG Serum-Free Incudtion Media. Cells were exposed to each test chemical in duplicate and maintained in CO2 incubators for another 48 hours. Chemical plates were thawed to room temperature and 200x concentrations of treatment groups were prepared. 8-point conentration-reponse curves were made with the highest exposure at 100 uM, followed by half-log dilutions, all in 0.5% DMSO. Each test plate contained variouse controls, induction positive controls (1mM phenobarbital), cytotoxicity positive controls ([…] aflatoxin B1), vehicle controls (0.5% DMSO), and total lysis controls (0.5% DMSO). Cell morphology images were taken using an Essen IncuCyte FLR automated microscope, with six 96-well plates imaged in about 24 minutes. Images were captured and exported and JPEG files. Spent culture media was transfered to black-well plates for the LDH assay, and remaining media was sorted at -80 C for later use. Cells were treated with RLT buffer and frozen until shipped for gene expression analysis. Total RNA was isolated from the cell suspension in 75 uL of Buffer RLT (Qiagen, Germantown, MD 20874) by Quintiles/Expression Analysis (Durham, NC) using a custom isolation procedure. Total RNA from each plate well was transferred to a preamplification plate. Fluidigm's 96.96 Dynamic ArrayTM (Fluidigm, Amsterdam, the Netherlands) technology was used for gene expression analyses by quantitative reverse transcription polymerase chain reaction (qRT-PCR, performed by Quintiles/Expression Analysis, Durham, NC)89. Standard TaqManTM Assays (Applied Biosystems/ThermoFisher Scientific, Foster City, CA) were used to assess the expression of 93 genes selected based on their selectivity and sensitivity to important hepatic receptors known to be modulated by environmental chemicals; importance in human hepatocyte functionality; and hepatotoxicity. […]
With `CCCCOC(=O)c1ccc(O)cc1` the outcome was “inactive”. In the case of `Cc1ccc(C(C)C)cc1`, the outcome is reported as “inactive”. With `CC[C@H](NC(=O)c1cc(F)ccc1NS(=O)(=O)c1cccc2cccnc12)c1ccccc1` the outcome was “inactive”. With `C[C@]12CC[C@@H]3c4ccc(O)cc4CC[C@H]3[C@@H]1CCC2=O` the outcome was “inactive”. `Cc1cccc2ccccc12` was tested, and the outcome was “inactive”. `CCO[Si](CCCNC(N)=O)(OCC)OCC` was tested, and the outcome was “inactive”. With `Cc1ncc(CO)c(CO)c1O` the outcome was “inactive”. With `CCCCCCCCCC(=O)O` the outcome was “inactive”. For `O=c1[nH]sc2ccccc12`, the outcome was “inactive”. In the case of `Oc1ccccc1`, the outcome is reported as “inactive”. With `CCCCCCCCN(C)CCCCCCCC` the outcome was “inactive”. With `CN(C[C@@H](CC[N+]12CCC(C3CCCCC3)(CC1)CC2)c1ccc(Cl)c(Cl)c1)C(=O)c1cc(C(F)(F)F)cc(C(F)(F)F)c1` the AC50 was 93.8 µM (active). For `CCOC(=O)O[C@H](C)OC(=O)c1ccc2c(c1)cc(C(=O)NC1CCN(C(C)C)CC1)n2Cc1cc(-c2ccc(Cl)s2)on1`, the outcome was “inactive”. With `CCN(CC)C(=O)c1cc(S(=O)(=O)Cc2ccccc2)c(N2CCC(c3ccccc3)CC2)cc1N(CC)CCN(C)C` the AC50 was 30.3 µM (active). `CN(C)C(=O)C1(N2CCCCC2)CCN(CC[C@@]2(c3ccc(Cl)c(Cl)c3)CN(C(=O)c3ccccc3)CCO2)CC1` was tested, and the outcome was “inactive”. In the case of `Clc1cc(Cl)c2c(c1)N=C1CCCCCN1C2`, the outcome is reported as “inactive”. `Cc1ccc2oc(CN(Cc3ccccc3)C(=O)Nc3c(F)cc(F)cc3F)c(-c3ccc(Cl)cc3)c2c1` was tested, and the outcome was “inactive”. In the case of `O=c1ccc2ccccc2o1`, the outcome is reported as “inactive”. `O=C=NCCCCCCN=C=O` was tested, and the outcome was “inactive”. `OC12N=C(c3ccccc3)SC1Cc1cc(Cl)ccc12` (stereo not given) was tested, and the outcome was “inactive”. For `Cc1occc1C(=O)Nc1ccc(C(=O)N2CCC(F)(F)/C(=C\C(=O)N3CCC(N4CCCCC4)CC3)c3ccccc32)cc1`, the outcome was “inactive”. For `CCCOC(=O)c1cc(O)c(O)c(O)c1`, the outcome was “inactive”. `CC1(C)NC(=O)N(c2ccc([N+](=O)[O-])c(C(F)(F)F)c2)C1=O` was tested, and the outcome was “inactive”. For `O=c1c(-c2ccc(O)cc2)coc2cc(O)cc(O)c12`, the outcome was “inactive”. With `COc1ccc2cc(S(=O)(=O)N[C@H](CC(=O)N[C@H](Cc3ccc(CN4[C@H](C)CCC[C@@H]4C)cc3)C(=O)N(C)C(C)C)c3ccc4c(c3)OCO4)ccc2c1` the AC50 was 15.1 µM (active). With `CCCCCCCCCCCO` the outcome was “inactive”. For `Cc1cn([C@H]2C[C@H](N=[N+]=[N-])[C@@H](CO)O2)c(=O)[nH]c1=O`, the outcome was “inactive”. For `CC(C)(C)c1csc(-c2cc3cc(OCc4ccccc4CC(=O)O)ccc3o2)n1`, the outcome was “inactive”. With `CC(=O)N1CCN(c2ccc(OC[C@H]3CO[C@](Cn4ccnc4)(c4ccc(Cl)cc4Cl)O3)cc2)CC1` the AC50 was 89.3 µM (active). With `O=C(O)c1ccccc1-n1cc(C(=O)O)c(=O)c2cc(Nc3c(F)cc(F)cc3Cl)c(Cl)cc21` the outcome was “inactive”. For `CO[C@H]1/C=C/O[C@@]2(C)Oc3c(C)c(O)c4c(O)c(c(/C=N/N5CCN(C)CC5)c(O)c4c3C2=O)NC(=O)/C(C)=C\C=C\[C@H](C)[C@H](O)[C@@H](C)[C@@H](O)[C@@H](C)[C@H](OC(C)=O)[C@@H]1C`, the outcome was “inactive”. In the case of `CCCCCCCCCCCC[N+](C)(C)C`, the AC50 is reported as 82.5 µM (active). `c1ccc2ccccc2c1` was tested, and the outcome was “inactive”. In the case of `O=C1CCC(C2CCCCC2)CC1`, the outcome is reported as “inactive”. In the case of `NCc1cccc(C2CCN(C(=O)c3ccc(C#Cc4ccccc4F)o3)CC2)c1`, the outcome is reported as “inactive”. With `CN1C(=O)N(c2ccccc2Br)Cc2cnc(Nc3ccc4c(c3)OCC(CO)O4)nc21` (stereo not given) the AC50 was 90.4 µM (active). `O=C1O[C@H]([C@@H](O)CO)C(O)=C1O` was tested, and the outcome was “inactive”. For `CC/C(=C(/CC)c1ccc(O)cc1)c1ccc(O)cc1`, the AC50 was 50 µM (active). With `COc1cccc([C@H](O)C2CCN(CCc3ccc(F)cc3)CC2)c1OC` the outcome was “inactive”. `Cc1cc2c(cc1C(F)(F)F)N(C(=O)Nc1ccc(Oc3cccnc3C)nc1)CC2` was tested, and the AC50 was 78.5 µM (active).
